Bioassay records (PubChem BioAssay)
MEP2-GFP yeast: yeast TOR pathway MEP2-GFP modulation; 0.51% of 330,000 active; S. cerevisiae MEP2-GFP strain, flow cytometry GFP, 3 h; 100% = DMSO control level; GFP response vs DMSO, % at 10 µM;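 active = GFP response versus DMSO above a set limit, roughly screen mean plus 3 SD, cut at about 180% in these data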;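 note: median GFP fluorescence of the barcode-gated MEP2-GFP cells per well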
CIT2 TOR yeast: alters CIT2-GFP fluorescence in TOR pathway yeast screen; AID 2029; 0.065% of 320,000 active; S. cerevisiae CIT2-GFP strain, flow cytometry, 3 h; 100 means same as DMSO wells; GFP response vs DMSO, % at 10 µM;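 active = GFP response relative to DMSO above a set limit, near the screen mean plus 3 SD, cut at about 150% in these data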;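 note: ratio of well median GFP fluorescence to mean of DMSO wells on the plate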
RPL19A TOR yeast: alters RPL19A-GFP fluorescence in TOR pathway yeast screen | S. cerevisiae RPL19A-GFP strain, flow cytometry, 3 h; active compounds read low | percent response vs DMSO, % at 10 µM | 0.3% of 330,000 active | AID 2025;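 active = percent response vs DMSO below 50%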;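 note: median channel GFP fluorescence of the barcoded RPL19A-GFP strain; lower means less RPL19A-GFP as with rapamycin TOR inhibition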
LAP4 TOR yeast: yeast TOR pathway LAP4-GFP modulation. GFP response vs DMSO, % at 10 µM. AID 2023. S. cerevisiae LAP4-GFP multiplex, flow cytometry GFP, 3 h; median GFP as percent of DMSO wells. 0.34% of 320,000 active;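 active = GFP response vs DMSO above a set limit, about the screen mean plus 3 SD, cut at about 150% in these data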
AGP1 TOR yeast: modulators of TOR pathway AGP1-GFP in S. cerevisiae; S. cerevisiae AGP1-GFP multiplex flow cytometry, 3 h; GFP as percent of DMSO wells; GFP response vs DMSO, % at 10 µM; 0.02% of 320,000 active; AID 2066;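 active = GFP response relative to DMSO above a set limit, near screen average plus 3 SD, cut at about 150% in these data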;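 note: median GFP channel fluorescence of the gated AGP1 strain per well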
LAP4-GFP pick2: reconfirmed LAP4-GFP TOR pathway modulator in yeast. shares compounds with LAP4 TOR yeast. S. cerevisiae LAP4-GFP strain, flow cytometry GFP, 3 h. GFP response vs DMSO, % at 10 µM. 20% of 590 active. AID 2621;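 active = GFP signal as percent of the solvent control above about 150%, meaning raised reporter expression, limit read from the data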
MEP2 cherry2: yeast MEP2-GFP modulation, second cherry pick. shares compounds with LAP4 TOR yeast. 10% of 590 active. GFP response vs DMSO, % at 10 µM. S. cerevisiae MEP2-GFP strain, flow cytometry GFP, 3 h;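 active = GFP signal above 150% of the solvent control wells, that is a rise of more than half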;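 note: median channel GFP fluorescence of all gated yeast cells per well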
RPL19A-GFP pick2: yeast RPL19A-GFP TOR reporter modulation, second cherry pick | 3% of 590 active | AID 2623 | shares compounds with LAP4 TOR yeast | GFP response vs DMSO, % at 10 µM | S. cerevisiae RPL19A-GFP strain, flow cytometry GFP, 3 h; active compounds read low; 100% means same as DMSO wells;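 active = under 65% GFP response relative to DMSO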;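 note: median GFP channel fluorescence per well over the all cells gate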
CIT2-GFP pick2: second confirmation of modulators of TOR reporter CIT2-GFP in yeast; shares compounds with LAP4 TOR yeast; S. cerevisiae CIT2-GFP strain, flow cytometry GFP, 3 h; DMSO control wells read 100%; GFP response vs DMSO, % at 10 µM; 8% of 590 active;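 active = GFP response vs DMSO above about 150%, limit read from the data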;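 note: median green fluorescence per well over all gated yeast cells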
AGP1-GFP pick2: yeast AGP1-GFP TOR reporter modulation, second cherry pick; shares compounds with LAP4 TOR yeast; S. cerevisiae AGP1-GFP strain, flow cytometry GFP, 3 h; percent response vs DMSO, % at 10 µM; 590 tested, under 10 active;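 active = over 150 percent of DMSO response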;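 note: median GFP channel fluorescence over all cells without mother daughter split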
Yeast autofluor: yeast s288c autofluorescence artifact, counter-screen | fluorescence change (kMESF span) at 33 µM | S. cerevisiae s288c, 520 nm autofluorescence, flow cytometry, 3 h; active compounds read high; zero means same as solvent-only cells | shares compounds with LAP4 TOR yeast | 610 tested, under 10 active | AID 2757;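 active = fluorescence span over the dose series, or activity score, above about 33, limit read from the data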
Yeast autofl DR: yeast s288c autofluorescence artifact in dose response; shares compounds with LAP4 TOR yeast; S. cerevisiae s288c parental, compound autofluorescence, flow cytometry, 3 h; fluorescence change (span) at 33 µM; 110 tested, under 10 active;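 active = fluorescence change span, or the activity score built from it, above 25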
TORC1 bypass: wildtype yeast growth loss with TORC1 bypass cells unaffected; shares compounds with LAP4 TOR yeast; S. cerevisiae BY4741 spot growth rating, 48-72 h; active compounds read low; growth rating (0-3) at 30 µM; 120 tested, under 10 active; AID 504456;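 active = growth rating at most 1 for wild type yeast while the TORC1 bypass strain still grows fully, rated 3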
Of the large screens only hits and unclear results are named; the others gave an inactive call (follow-up assays come after a bar, where shown). An excerpt weighted towards active compounds, which were near 0.92% of everything screened.

O=[N+]([O-])c1c(NC2CCCCC2)nc(NCc2ccccc2)nc1N1CCOCC1	none (no result: MEP2-GFP yeast, CIT2 TOR yeast, RPL19A TOR yeast, LAP4 TOR yeast, AGP1 TOR yeast) | TORC1 bypass inactive
COc1ccccc1/C=C/C(=O)Nc1ccc(S(=O)(=O)Nc2cc(C)on2)cc1	none
CC(C)CCN(C(=O)c1ccccn1)c1c(N)n(Cc2ccccc2)c(=O)[nH]c1=O	none
O=C1c2ccccc2C(=O)N1OS(=O)(=O)c1ccccc1	LAP4 TOR yeast 223.3 | LAP4-GFP pick2 inactive | MEP2 cherry2 159.7 | RPL19A-GFP pick2 inactive | CIT2-GFP pick2 inactive | AGP1-GFP pick2 inactive | Yeast autofluor inactive
OCCC#Cc1c(-c2ccsc2)sc2ccccc12	LAP4 TOR yeast 159 | LAP4-GFP pick2 inactive | MEP2 cherry2 inactive | RPL19A-GFP pick2 inactive | CIT2-GFP pick2 inactive | AGP1-GFP pick2 inactive
COc1ccc(N(CC(=O)Nc2cc([N+](=O)[O-])ccc2C)S(C)(=O)=O)cc1OC	none
Cc1ccc2nc(Cl)c3nnnn3c2c1	LAP4 TOR yeast 297.9 | Yeast autofluor inactive | Yeast autofl DR inactive | TORC1 bypass inactive
O=C(COC(=O)c1cccc([N+](=O)[O-])c1)Nc1ncc(Br)s1	none
COc1ccccc1CNC(=O)COC(=O)C12CC3CC(CC(O)(C3)C1)C2	none
CCOC(=O)N1C(=O)[C@](CC)(c2ccccc2)N1C(=O)OCC	none
O=C(/C=C/c1cccc(Cl)c1)c1nc2ccccc2[nH]1	LAP4 TOR yeast 228 | LAP4-GFP pick2 235 | MEP2 cherry2 inactive | RPL19A-GFP pick2 inactive | CIT2-GFP pick2 inactive | AGP1-GFP pick2 inactive | Yeast autofluor inactive
COCCNC(=O)c1ccc(CS(=O)(=O)c2ccc(OC)cc2)o1	none
CC(C)CCNC(=S)Nc1ccc([N+](=O)[O-])cc1	none
COc1ccc(N2CCN(C(=O)Cn3c(=O)[nH]c4ccccc4c3=O)CC2)cc1	none
CCOc1ccc(NS(=O)(=O)c2ccc(NC(=O)[C@@H]3CCCC[C@@H]3C(=O)O)cc2)cc1	none
O=c1c2cc(Br)ccc2nc(-c2ccc([N+](=O)[O-])cc2)n1O	none | LAP4-GFP pick2 inactive | MEP2 cherry2 169 | RPL19A-GFP pick2 51 | CIT2-GFP pick2 inactive | AGP1-GFP pick2 inactive | Yeast autofluor inactive
Cc1ccccc1OCC(=O)N1CCCc2ccccc21	none
CCc1sc(C(=O)Nc2nc(-c3ccccn3)cs2)cc1C	LAP4 TOR yeast 191 | LAP4-GFP pick2 212 | MEP2 cherry2 155 | RPL19A-GFP pick2 inactive | CIT2-GFP pick2 inactive | AGP1-GFP pick2 inactive | Yeast autofluor inactive
COc1ccc(S(=O)(=O)N2CCC(NC(=O)c3cccnc3)CC2)cc1	none
O=C1C(=O)N(Cc2cccs2)c2ccccc21	none
Cc1nn(C(C)C(=O)c2cccc(Cl)c2)c(C)c1[N+](=O)[O-] (stereo not given)	none
C#CCOCCOCCOCCNc1nc(N2CCN(C(=O)CCCCCCCCCCNC(=O)Cn3cc(C[C@@H](C)O)nn3)CC2)nc(N2CCN(C(=O)CCCCCCCCCCNC(=O)[C@H](CCCCN)n3cc(C[C@@H](C)CC)nn3)CC2)n1	none
COc1ccc2c(/C=C/c3cc[n+](C)cc3)c[nH]c2c1	MEP2-GFP yeast 207, CIT2 TOR yeast 210, LAP4 TOR yeast 150 | Yeast autofluor inactive
CC1(c2ccccc2)ON(c2ccccc2C(F)(F)F)C1=O (stereo not given)	none | LAP4-GFP pick2 inactive | MEP2 cherry2 inactive | RPL19A-GFP pick2 inactive | CIT2-GFP pick2 inactive | AGP1-GFP pick2 inactive | Yeast autofluor inactive
CCOC(=O)c1ccc(N=Cc2nc(-c3ccccc3)oc2OC(C)=O)cc1	LAP4 TOR yeast 208 | Yeast autofluor inactive
Cc1ccc(S(=O)(=O)c2ccc([N+](=O)[O-])cn2)cc1	none | Yeast autofluor inactive | Yeast autofl DR inactive | TORC1 bypass inactive
Cc1ccc(CN2C(=O)[C@H]3Cc4c([nH]c5ccccc45)C(C)(C)N3C2=O)cc1	LAP4 TOR yeast 156 | LAP4-GFP pick2 inactive | MEP2 cherry2 inactive | RPL19A-GFP pick2 inactive | CIT2-GFP pick2 inactive | AGP1-GFP pick2 inactive
CN1CCN(C(=O)c2cc(COc3c(F)cccc3F)on2)CC1c1ccccc1 (stereo not given)	LAP4 TOR yeast 157.9 | LAP4-GFP pick2 inactive | MEP2 cherry2 163.1 | RPL19A-GFP pick2 inactive | CIT2-GFP pick2 inactive | AGP1-GFP pick2 inactive | Yeast autofluor inactive | Yeast autofl DR inactive | TORC1 bypass inactive
